Only some compounds are listed: those with a hit (about 2.4% of all), similar ones and a draw of the others.
AmpC inh det = blocks E. coli AmpC beta-lactamase in presence of detergent. AID 584. P00811. Potency, µM (top dose mostly 28.7 µM), without a hit: at the top dose activity change, negative = inhibition. actives 0.09% (n = 71,000). purified AmpC, nitrocefin hydrolysis with detergent; active means well fitted curve in the direction sought with a large enough effect; inconclusive means small, poorly fitted or top-dose-only effect; further: on the % scale 0 is the no-effect control and ±100 the full control effect
Target sequence (P00811 whole entry, looked up): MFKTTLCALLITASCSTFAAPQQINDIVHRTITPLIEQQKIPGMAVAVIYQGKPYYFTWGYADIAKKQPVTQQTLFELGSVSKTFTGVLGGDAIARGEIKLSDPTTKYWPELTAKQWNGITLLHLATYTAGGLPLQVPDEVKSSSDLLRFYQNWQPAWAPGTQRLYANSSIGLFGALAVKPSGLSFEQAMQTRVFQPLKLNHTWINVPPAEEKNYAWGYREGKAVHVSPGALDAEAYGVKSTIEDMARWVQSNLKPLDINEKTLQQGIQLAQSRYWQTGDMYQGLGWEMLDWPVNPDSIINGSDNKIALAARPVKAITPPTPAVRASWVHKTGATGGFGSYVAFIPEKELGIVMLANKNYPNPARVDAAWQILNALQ
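E. coli AmpC (5.3 nM) in 20 mM phosphate pH 7.0 with 0.01% Triton X-100, preincubated 15 min RT with compound; nitrocefin (2 uL of 800 uM stock) hydrolysis followed by 480 nm absorbance every 20 s over 4 min.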
Prx2 Sm inh = blocks S. mansoni peroxiredoxin 2 enzymatic activity; actives 0.07% (n = 65,000); S. mansoni Prx2 activity coupled to TGR/GSH (TGR is thioredoxin glutathione reductase), NADPH fluorescence loss, qHTS; Potency, µM
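qHTS, coupled TGR/Prx2 format; 15 min compound preincubation at RT; reaction started with H2O2 (2.5 mM aliquot); kinetic NADPH fluorescence decrease, ex 365/em 450 nm.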
AmpC inh no det = inhibitors of E. coli AmpC beta-lactamase without detergent; actives 1.8% (n = 71,000); Potency, µM (top dose mostly 28.7 µM), without a hit: at the top dose activity change, negative = inhibition; AID 585; AmpC nitrocefin hydrolysis, absorbance 480 nm, no detergent; P00811; further: % of control where 0% means no effect
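AmpC, 20 mM phosphate pH 7.0; 15 min cpd preinc, RT; start with nitrocefin (800 uM stock); A480 kinetic read, 20 s intervals, 4 min. No-enzyme wells = negative control.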
Anthrax LT inh = blocks cellular internalization of anthrax lethal toxin. AID 912. actives 0.67% (n = 70,000). Potency, µM (doses to about 40 µM), for inactives: at the top dose activity change, negative = inhibition, most hits filed as inhibitors. Cells, anthrax lethal toxin internalization, FRET ratio (460/530); further: on the % scale 0 is the no-effect control and ±100 the full control effect; nearly all actives have a fitted effect of over 50% in size
Active calls of the source: *; ? = inconclusive; / = not tested or not shown; ! = a repeat was not active; [ ] = remark or other dose. Unless noted, the call rests on the fitted dose curve. Potency means the concentration at half of the fitted maximal effect.

SMILES	AmpC inh det	Prx2 Sm inh	AmpC inh no det	Anthrax LT inh
CC(=O)c1ccc(OCC(O)CN2CCCC(C)C2)cc1 (stereo not drawn)	14%	>57	3.2µM*[single pt active]	9%
Cc1ccc(C2=C(Cl)C(=O)C(c3ccc(C)cc3)=C(Cl)C2=O)cc1	-2%[5.75 µM]	/	-4%[5.75 µM]	-6%[8 µM]
CC(C)(C)c1ccc(/C=C/C(=O)Nc2ccc3c(c2)OCCO3)cc1	/	/	/	4µM*
CCN(CC)CCOc1ccc(Cc2ccccc2)cc1	-1%	>57	65%	25µM*
CC1=C(C)CC(c2ccccc2)C(C(=O)c2ccccc2O)C1 (stereo not drawn)	/	/	/	-47%[8 µM]
CC1(C)CCC[C@@]2(C)[C@@H]1CC[C@]1(C)OC(=O)C[C@@H]21	13%	>57	55%	?
O=c1[nH]cnc2scc(-c3cccs3)c12	-3%	>57	-10%	/
COc1ccccc1S(=O)(=O)Cc1ccc(C(=O)N2CCCC2)o1	11%	>57	22%	6%
COc1ccc(C(=O)N2CCC3(CC2)CN(Cc2ccc(C#N)cc2)C3)cc1	-1%	>57	69%	-4%
COc1ccccc1S(=O)(=O)Cc1ccc(C(=O)N2CCN(c3ccccn3)CC2)o1	11%	>57	4µM*[single pt active]	-13%
NC(=O)c1ccsc1NC(=O)COC(=O)c1ccccc1NCc1ccco1	3%	>57	5µM*	?
CN1C(=O)CC(N2CCC(c3nc4ccccc4[nH]3)CC2)C1=O (stereo not drawn)	13%	>57	4µM*[single pt active]	-3%
COc1ccccc1OCCn1cc(C(=O)c2ccco2)c2ccccc21	6%	>57	6%	10µM*
CN(C)CCC(=O)[C@@]1(O)CC[C@H]2[C@H]3CC=C4C[C@@H](O)CC[C@]4(C)[C@H]3CC[C@]21C	-3%[5.75 µM]	>57	9%[5.75 µM]	-14%[8 µM]
O=C(CN1CCN(c2ccccc2)CC1)Nc1nnc(-c2ccccc2)s1	-2%	>57	-8%	-1%
COc1ccccc1-c1nnc(NC(=O)c2ccc(S(=O)(=O)N(C)Cc3ccccc3)cc2)o1	-2%	>57	27%	-1%
C[C@@H]1O[C@H](O[C@H]2C[C@@H](O)[C@]3(CO)[C@H]4[C@H](O)C[C@]5(C)[C@@H](C6=CC(=O)OC6)CC[C@@]5(O)[C@H]4CC[C@]3(O)C2)[C@@H](O)[C@H](O)[C@H]1O	1%	>57	-3%	?
COc1ccc(Oc2ncc3ncc(=O)n(C)c3n2)cc1	0%	>57	2%	-14%
NC(=O)SCC(=O)Nc1cccc(Cl)c1	8%	/	7.9µM*	8%
S=c1[nH]c2ccccc2s1	10%	/	-15%	-4%
COCCCNC(=O)CN1C(=O)CSc2ncccc21	5%	>57	-4%	4%
CCC(Sc1nccn1C)C(=O)Nc1cccc2ccccc12 (stereo not drawn)	-6%	>57	-3%	-4%
Cc1noc(NS(=O)(=O)c2ccc(NC(=O)COc3ccc(Cl)cc3Cl)cc2)c1C	12%	/	6.3µM*	?
CC1=C(C(=O)OC(C)C)C(c2ccccn2)n2ncnc2N1 (stereo not drawn)	14%	>57	4µM*[single pt active]	14%
Cc1cccc2sc(N)nc12	8%	/	-7%	-11%
SMILES	AmpC inh det	Prx2 Sm inh	AmpC inh no det	Anthrax LT inh
Cc1cc(C)n2nc(SCC(=O)Nc3ccc(F)cc3)nc2n1	13%	?	4µM*[single pt active]	-1%
O=C(c1ccccc1)c1cn(CC(=O)N2CCCC2)c2ccccc12	16%	>57	4µM*[single pt active]	10%
CC[C@H](C(=O)[C@H](C)[C@H](O)[C@H](C)CCc1ccc(C)c(O)c1C(=O)O)[C@H]1O[C@](CC)([C@@H]2CC[C@@](O)(CC)[C@H](C)O2)C[C@H]1C	-3%[12.8 µM]	>57	11%[12.8 µM]	0.32µM*
CC1CCCCN1CCn1cnc2c([nH]c3ccccc32)c1=O (stereo not drawn)	13%	>57	4µM*[single pt active]	1%
O=C(NC1CCCCCC1)C1CCN(S(=O)(=O)c2cccc3cccnc23)CC1	30%	>57	23%	-15%
O=S(=O)(c1ccc(S(=O)(=O)N2CCN3CCCC3C2)cc1)N1CCCC1 (stereo not drawn)	3%	>57	16%	5%
CCOc1ccc(C2CC(c3ccc(F)cc3)Nc3nc(N)nn32)cc1 (stereo not drawn)	13%	>57	36%	6%
COc1ccc(NC(=O)C2CCCN(S(=O)(=O)c3cccnc3)C2)c(OC)c1 (stereo not drawn)	16%	>57	4µM*[single pt active]	-2%
CN(C)c1ccc(-c2cc(NCc3cccnc3)ncn2)cc1	11%	>57	13%	2%
Cn1nc(-c2ccc(Cl)cc2)c2cc(C(=O)NCCN3CCOCC3)sc21	14%	>57	146%	?
COc1ccc(S(=O)(=O)Cc2ccc(C(=O)N3CCN(c4ccccn4)CC3)o2)cc1	11%	>57	4µM*[single pt active]	-14%
COc1ccccc1S(=O)(=O)Cc1ccc(C(=O)NCCN(C)C)o1	5%	>57	-2%	-13%
CCN1CCN(C(=O)c2cc3c(s2)-c2ccccc2S(=O)(=O)C3)CC1	15%	>57	4µM*[single pt active]	-14%
O=C(O)/C=C\[C@H](O)c1ccc(Cl)cc1	-2%	>57	-12%	-5%
CCOc1ccc(C2CC(c3cccc(C)c3)n3nc(N)nc3N2)cc1 (stereo not drawn)	10%	>57	31%	7%
CC(C)N(Cc1nc(-c2ccccc2)no1)S(=O)(=O)c1ccccc1	3%	>57	4µM*[single pt active]	?
C=CC[C@@H]1C=C[C@H](O/N=C(\C)CCN2CCc3nc(CC)c(CC)cc3C2)[C@H](CO)O1	/	/	/	12%[1.6 µM]
COC(=O)N1CCC2(CC1)CN(c1ccccc1)C2	2%	>57	31%	-11%
C=CC(=O)OCCOCCOC(=O)C=C	12%	/	0%	?
C=CCn1c(COc2ccc(CC)cc2)nnc1SC/C(O)=C(\C#N)c1nc2ccccc2[nH]1	5%	>57	1.3µM*	0%
CC(C)(C)c1cc(/C=C(\C#N)C(N)=S)cc(C(C)(C)C)c1O	-1%	>57	-1%	7.9µM*
O=C(Nc1nc(-c2cccs2)cs1)c1ccc(S(=O)(=O)N2CCCC2)cc1	2%	>57	13µM*	?
O=c1c(-c2ccccc2)nc2cnc(Nc3ccccc3)nc2n1Cc1cccs1	2%	>57	-1%	?
Cc1noc(NS(=O)(=O)c2ccc(NC(=O)CSc3ncccn3)cc2)c1C	3%	6.8*	-8%	4%
CC(C)Cc1cc(C(=O)NCCN2CCOCC2)no1	12%	>57	4µM*[single pt active]	-2%
SMILES	AmpC inh det	Prx2 Sm inh	AmpC inh no det	Anthrax LT inh
CN(c1nnc(N)s1)C1CCCCC1	21%	>57	4µM*[single pt active]	-2%
O=C1c2ccccc2C(Nc2ccc(S(=O)(=O)N3CCCCC3)cc2)N1c1ccccn1 (stereo not drawn)	15%	>57	3.2µM*[single pt active]	?
C[C@H](C(=O)c1ccncc1)c1ccccn1	-1%[5.75 µM]	>57	-9%[5.75 µM]	-12%[8 µM]
N#C/C(=C\c1ccc(O)c(O)c1)C(=O)Nc1ccccc1	-5%	>57	?	25µM*
O=C(Nc1nc(-c2ccccn2)cs1)C1COc2ccccc2O1 (stereo not drawn)	12%	>57	10%	?
S=C(S)O[C@@H]1C[C@@H]2C[C@H]1[C@@H]1CCC[C@H]21	16µM*!	>57	16µM*!	?
